Results as given in the supplement of paper PMC6555819.

How the values were obtained:
Experiment in all cases: PBM binding z-score (relative to random genomic background probes); higher = stronger binding; sequences stand for … in GC…GCGATTGACAGCGTAGAATGAAGG
[1] = test system: FXR:RXRa (NR concentration 270 nM, RXRa partner concentration 90 nM)
Method in brief: (§1)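 Each nuclear receptor dimer, without ligand, was incubated for 1 h on custom Agilent 4×180K protein-binding microarrays. Binding was detected with antibodies against each partner (one per run), and scanned fluorescence was regression-normalized. The binding z-scores are referenced to random human genomic background probes.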

[2] = test system: LXRa:RXRa (NR concentration 270 nM, RXRa partner concentration 90 nM)
Method in brief: as §1

[3] = test system: LXRa homodimer (NR concentration 270 nM)
Method in brief: as §1

[4] = test system: LXRb:RXRa (NR concentration 270 nM, RXRa partner concentration 90 nM)
Method in brief: as §1

[5] = test system: LXRb homodimer (NR concentration 270 nM)
Method in brief: as §1

[6] = test system: PPARa:RXRa (NR concentration 270 nM, RXRa partner concentration 90 nM)
Method in brief: as §1

[7] = test system: PPARg:RXRa (NR concentration 180 nM, RXRa partner concentration 90 nM)
Method in brief: as §1

[8] = test system: PPARg:RXRa 270nM:90nM, anti-RXR (NR concentration 270 nM, RXRa partner concentration 90 nM)
Method in brief: as §1

[9] = test system: PPARg:RXRa 30nM:10nM, anti-RXR (NR concentration 30 nM, RXRa partner concentration 10 nM)
Method in brief: as §1

[10] = test system: PPARg:RXRa 90nM:30nM, anti-RXR (NR concentration 90 nM, RXRa partner concentration 30 nM)
Method in brief: as §1

[11] = test system: PPARg:RXRa DBDmut IVT, anti-RXR (DBD mutation: RXRa K156A/R161A, NR concentration 270 nM, RXRa partner concentration 90 nM)
Method in brief: as §1

[12] = test system: PPARg:RXRa IVT, anti-PPARg (NR concentration 270 nM, RXRa partner concentration 90 nM)
Method in brief: as §1

[13] = test system: PPARg DBDmut:RXRa IVT, anti-PPARg (DBD mutation: PPARg1 K132A/R137A, NR concentration 270 nM, RXRa partner concentration 90 nM)
Method in brief: as §1

[14] = test system: PPARg DBDmut IVT, anti-PPARg (DBD mutation: PPARg1 K132A/R137A, NR concentration 270 nM)
Method in brief: as §1

[15] = test system: PPARg homodimer (NR concentration 180 nM)
Method in brief: as §1

[16] = test system: PXR:RXRa (NR concentration 270 nM, RXRa partner concentration 90 nM)
Method in brief: as §1

[17] = test system: PXR homodimer (NR concentration 270 nM)
Method in brief: as §1

[18] = test system: RARa:RXR (NR concentration 270 nM, RXRa partner concentration 90 nM)
Method in brief: as §1

[19] = test system: RARa homodimer (NR concentration 270 nM)
Method in brief: as §1

[20] = test system: RARb:RXRa (NR concentration 270 nM, RXRa partner concentration 90 nM)
Method in brief: as §1

| Sequence | PBM binding z-score [1] | PBM binding z-score [2] | PBM binding z-score [3] | PBM binding z-score [4] | PBM binding z-score [5] | PBM binding z-score [6] | PBM binding z-score [7] | PBM binding z-score [8] | PBM binding z-score [9] | PBM binding z-score [10] | PBM binding z-score [11] | PBM binding z-score [12] | PBM binding z-score [13] | PBM binding z-score [14] | PBM binding z-score [15] | PBM binding z-score [16] | PBM binding z-score [17] | PBM binding z-score [18] | PBM binding z-score [19] | PBM binding z-score [20] |
| --- | --- | --- | --- | --- | --- | --- | --- | --- | --- | --- | --- | --- | --- | --- | --- | --- | --- | --- | --- | --- |
| CCTGGTTGGTCAGGAGGTCACACACCGGATATGA | 3.43 | 3.17 | 1.62 | 3.13 | 0.647 | 3.89 | 2.6 | 3.31 | 0.453 | 1.96 | -0.199 | 2.62 | -0.128 | -0.135 | 2.95 | 3.98 | 0.67 | 4.45 | 1.25 | 3.44 |
| TCGGACAGGTGAAGGTAACTCAGGTACGCAGTCG | 0.451 | 1.52 | 0.174 | 0.636 | -0.839 | 0.988 | 0.599 | 1.57 | 2.75 | 1.87 | 2.03 | 1.01 | -0.211 | -0.574 | 0.536 | 0.407 | 0.228 | 0.44 | 0.257 | 1.45 |
| CGAACGAGGGCGTGAGTTGATAGCAAATGCCGAT | -0.128 | -0.241 | -0.781 | -0.468 | -0.878 | 0.0145 | 0.401 | 0.0824 | -0.205 | -0.084 | 0.665 | 0.126 | -0.548 | -1.21 | -0.313 | -0.163 | -0.37 | -0.268 | -0.533 | 0.442 |
| TGAAGGAGGTTAAAGATCAGGGAACGTGGCGTCG | 2.43 | 2.05 | 0.112 | 1.62 | 0.187 | 3.67 | 4.96 | 5.81 | 4.55 | 6.03 | 1 | 2.36 | 0.183 | -0.165 | 1.34 | 1.63 | 0.472 | 2.7 | 0.897 | 1.74 |
| CGTCAATGTTCAAGGTAACGTAACAGAAAGCAGC | -0.00254 | -0.129 | -0.233 | 0.0792 | 0.0791 | -0.0522 | 0.532 | 0.03 | 0.263 | 0.00705 | -0.165 | 0.397 | 0.371 | 0.433 | 0.235 | 0.00739 | -0.0049 | -0.00308 | 0.0887 | 0.375 |
| TAGCCTAGGTCATTGGCCCAGTATAGTACGCATC | 4.84 | 3.9 | 1.34 | 2.45 | -0.219 | 3.53 | 2.1 | 2.32 | 0.439 | 1.49 | 1.34 | 3.13 | 0.481 | -0.598 | 1.5 | 1.71 | -0.0601 | 2.29 | -0.585 | 3.67 |
